# From PubChem BioAssay
# Pol iota inh: blocks human DNA polymerase iota activity; Q9UNA4; Pol iota fluorescent replication assay, 10 min; Potency, µM (doses to about 115 µM), for the others: at the highest dose activity, negative = inhibition, actives largely listed as inhibitors; actives 1% (n = 390,000)
#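 Pol iota at 10 nM preincubated 15 min with compounds at room temperature; reaction started with fluorescent substrate, 50 nM final. Fluorescence read kinetically at 0 and 10 min; buffer-only wells as negative control.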
# POLH inh: blocks human DNA polymerase eta activity | Potency, µM (top dose mostly 114 µM), for inactives: top-dose activity change, negative = inhibition, usual class: inhibitors | Q9Y253 | actives 1.2% (n = 390,000) | AID 588591 | recombinant Pol eta, fluorescent DNA replication assay; note: % is set by controls: 0 for no effect and ±100 for the full control effect
#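 Pol eta at 10 nM preincubated with compounds 15 min at room temperature; reaction started with fluorescent substrate (50 nM final) and read kinetically at 0 and 10 min.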
# FEN1 inhibitor: inhibitors of human flap endonuclease 1; Recombinant FEN1 flap cleavage, fluorescence, 15 min; Potency, µM (series often up to 114 µM), for inactives: top-dose activity change, negative = inhibition, actives largely listed as inhibitors; actives 0.35% (n = 390,000); note: % is set by controls: 0 for no effect and ±100 for the full control effect; nearly all actives have a fitted effect of over 65% in size
#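 FEN1 at 10 nM preincubated with compounds 15 min at room temperature, then flap DNA substrate added at 50 nM final. Signal read at 0 and 15 min; concentration-response fitted with four-parameter Hill equation.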
# WRN inhibitor: blocks human WRN helicase. Q14191. WRN helicase unwinding, fluorescent forked duplex, kinetic. AID 651768. Potency, µM (doses to about 114 µM), for the others: at the highest dose activity change, negative = inhibition, actives largely listed as inhibitors. actives 0.46% (n = 360,000); note: % is set by controls: 0 for no effect and ±100 for the full control effect; nearly all actives have a fitted effect of over 55% in size
# Target sequence (Q14191 whole entry, looked up): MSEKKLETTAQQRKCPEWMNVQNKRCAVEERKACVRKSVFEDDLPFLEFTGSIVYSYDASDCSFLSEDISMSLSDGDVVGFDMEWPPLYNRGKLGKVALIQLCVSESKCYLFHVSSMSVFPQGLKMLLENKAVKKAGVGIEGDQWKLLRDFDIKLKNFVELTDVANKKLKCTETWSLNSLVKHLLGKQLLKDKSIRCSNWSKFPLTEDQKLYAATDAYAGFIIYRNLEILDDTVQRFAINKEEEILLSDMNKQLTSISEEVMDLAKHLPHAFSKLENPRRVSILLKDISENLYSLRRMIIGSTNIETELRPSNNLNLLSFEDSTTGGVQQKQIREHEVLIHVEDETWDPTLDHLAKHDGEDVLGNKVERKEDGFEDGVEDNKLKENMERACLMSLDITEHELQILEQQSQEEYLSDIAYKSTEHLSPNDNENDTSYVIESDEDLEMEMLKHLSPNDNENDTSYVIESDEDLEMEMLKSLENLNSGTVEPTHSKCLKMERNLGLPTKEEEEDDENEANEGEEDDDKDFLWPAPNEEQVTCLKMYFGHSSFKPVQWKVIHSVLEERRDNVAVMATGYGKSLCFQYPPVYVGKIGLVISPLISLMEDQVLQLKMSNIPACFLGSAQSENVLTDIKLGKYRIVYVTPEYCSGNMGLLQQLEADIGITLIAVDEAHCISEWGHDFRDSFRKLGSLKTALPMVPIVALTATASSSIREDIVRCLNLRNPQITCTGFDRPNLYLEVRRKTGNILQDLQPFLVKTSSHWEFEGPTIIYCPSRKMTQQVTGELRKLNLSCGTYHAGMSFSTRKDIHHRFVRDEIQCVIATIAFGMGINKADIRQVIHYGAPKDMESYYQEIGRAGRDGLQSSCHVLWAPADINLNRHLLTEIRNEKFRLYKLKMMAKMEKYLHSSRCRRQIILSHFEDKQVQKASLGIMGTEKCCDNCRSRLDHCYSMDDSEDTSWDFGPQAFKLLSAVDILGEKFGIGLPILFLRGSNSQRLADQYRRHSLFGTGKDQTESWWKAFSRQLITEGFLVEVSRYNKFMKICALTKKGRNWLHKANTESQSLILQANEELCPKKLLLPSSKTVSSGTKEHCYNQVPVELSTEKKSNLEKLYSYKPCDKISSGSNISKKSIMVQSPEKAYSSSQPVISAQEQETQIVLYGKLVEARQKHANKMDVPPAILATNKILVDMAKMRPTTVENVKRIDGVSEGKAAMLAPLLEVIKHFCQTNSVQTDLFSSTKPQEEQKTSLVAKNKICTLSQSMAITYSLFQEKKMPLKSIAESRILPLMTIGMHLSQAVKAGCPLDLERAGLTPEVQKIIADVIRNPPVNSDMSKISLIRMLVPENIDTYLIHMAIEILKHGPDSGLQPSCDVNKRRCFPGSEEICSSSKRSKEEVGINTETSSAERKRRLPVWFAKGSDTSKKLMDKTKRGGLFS
#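 Fluorescence dequenching readout, ex 525 nm/em 598 nm, kinetic mode: forked duplex DNA (100 nM final) with adjacent fluorophore and quencher unwound by WRN (20 nM final) with 2 mM ATP. Compound preincubation 15 min, room temperature.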
# Pol beta inh: DNA polymerase beta (human) inhibition; P06746; Pol beta primer extension/strand displacement, fluorescence kinetic; Potency, µM (top dose mostly 114 µM), without a hit: at the top dose activity change, negative = inhibition, actives largely listed as inhibitors; actives 1.3% (n = 340,000); AID 485314; note: % is set by controls: 0 for no effect and ±100 for the full control effect
#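 Reaction started by 50 nM substrate onto compound-treated Pol beta (10 nM, 15 min preincubation, room temperature); plates read at 0 min and 10 min. Normalized concentration-effect data fitted by four-parameter Hill equation.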
# Pol kappa inh: inhibitors of human DNA polymerase kappa; Potency, µM (top dose mostly 107 µM), for inactives: top-dose activity, negative = inhibition, hits mostly inhibitors; Q9UBT6; AID 588579; purified Pol kappa, fluorescent DNA synthesis assay, 10 min; actives 0.53% (n = 400,000); note: % is set by controls: 0 for no effect and ±100 for the full control effect
#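 Here, compound and 10 nM enzyme are combined for 15 min at room temperature; adding 50 nM substrate (final) starts DNA synthesis, tracked by fluorescence at 0 and 10 min against buffer-only wells.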
# Starred values were filed as active, the others as inactive; ? = inconclusive; . = no result given; [ ] = dose if it differs, or a comment. Most compounds without a hit are left out; they make up all but 2.4% or so of the library. Calls come from the whole dose curve; as a rule, active = well fitted curve in the direction sought with a large enough effect; inconclusive = small, poorly fitted or top-dose-only effect, or another doubt; inactive = no such curve, though single readings can be large; an effect the other way counts as inactive or inconclusive. Potency is the fitted concentration of half-maximal effect.
SMILES,Pol iota inh,POLH inh,FEN1 inhibitor,WRN inhibitor,Pol beta inh,Pol kappa inh
COc1ccc(CCC(=O)N2CCN(S(=O)(=O)c3ccc(C)cc3)CC2)cc1,-2%,-14%,7%,-4%,.,10%
COc1ccc(N(Cc2cc(=O)[nH]c3ccccc23)C(=O)CCl)cc1,8%,35µM*,-5%,1%,32%,3%
O=C1C(=Cc2ccc(Br)o2)C(=O)c2ccccc21,1.1µM*,0.79µM*,14µM*,8.9µM*,1.4µM*,?
COc1ccc(/C=N/NC(=O)c2cc(-c3ccc4c(c3)OCO4)n[nH]2)cc1OC,?,?,34%,-6%[11.6 µM],4.5µM*,?
O=C(O)c1ccccc1NS(=O)(=O)c1ccc(NN=Cc2ccc(F)cc2)c([N+](=O)[O-])c1,-18%,35µM*,-23%,?,.,-19%
CCn1c2ccccc2c2cc(/C=N/n3cn[nH]c3=S)ccc21,-3%,-1%,?,-5%,19%,-13%
O=C1/C(=C\c2ccco2)SC(=S)N1c1ccc(O)cc1,?,-12%,-7%,-8%,20µM*,-24%
O=C(NCCc1nc2ccccc2n1CCOc1ccc(Cl)cc1)C1CCCCC1,-3%,.,5%,.,-18%,6%
O=C(COCc1cc(-c2ccc3c(c2)OCO3)on1)N1CCN(c2ccc(F)cc2)CC1,79µM*,-4%,4%,0%,13%,-1%
O=C(NCc1ccco1)c1cc2c(s1)CCCCC2,?,-19%,6%,-13%,28µM*,-19%
Cc1ccccc1OCCSc1nc2ccc(NC(=O)c3cccc(F)c3)cc2s1,17%,-6%,-1%,.,2%,-1%
CCOc1cc(CNc2ccc(O)cc2)ccc1OCc1ccc(Cl)cc1Cl,8.9µM*,18µM*,-13%,?,?,-13%
Cc1ccc(-c2nn(-c3ccccc3)cc2C=C2SC(=S)N(CCS(=O)(=O)O)C2=O)cc1,.,.,.,20µM*,.,.
CN1CCc2c(sc(NC(=O)CSc3ccccc3)c2-c2nc3ccccc3s2)C1,67%,-14%,2%,.,4%,-3%[60.1 µM]
C=CCN1C(=O)/C(=C/c2ccc(OCC(=O)O)cc2)S/C1=N/c1nccs1,89µM*,?,-14%,-8%,?,0%
CCCc1cc2c(=O)c(-c3nc4ccccc4s3)c(COCC(=O)O)oc2cc1O,?,79µM*,-4%,-23%,-27%,-22%
CCN1CCN(Cc2ccc(NC(=O)c3ccc(C)c(NC(=O)c4cc(-c5ccc(Br)cc5)n[nH]4)c3)cc2C(F)(F)F)CC1,-24%,-14%,-1%,4%,-2%,-8%
O=C(C[n+]1cccc(I)c1)c1ccc(F)cc1,9%,.,1%,.,.,3%
O=C(Nc1ccc(O)cc1C(=O)O)c1ccc2c(c1)C(=O)N(Cc1ccco1)C2=O,?,40µM*,?,?,?,-28%
COc1cc(/C=C2\C(=N)N3N=C(S(C)(=O)=O)SC3=NC2=O)cc(OC)c1OCCOc1ccc(C)cc1,?,-11%,-1%,-12%[11.6 µM],3%,-13%
CC(C)CCNC(=O)C1CCCN(S(=O)(=O)c2ccc3c(c2)CC(C)N3C(=O)C2CC2)C1 (stereo not drawn),-10%,-17%,8%,3%,-5%,16%
COC(=O)Cc1[nH]nc2c1C(c1ccc(O)c(OC)c1)C(C#N)=C(N)O2 (stereo not drawn),8.9µM*,45µM*,14%,-21%[57.1 µM],-2%,-32%
COc1cc2cc(Oc3ccc4ccc(=O)oc4c3)c(=O)oc2cc1O[C@@H]1O[C@H](CO)[C@@H](O)[C@H](O)[C@H]1O,50µM*,8.9µM*,-25%,?,.,45µM*
O=C(O)CCc1ccc(-c2ccc(Cl)cc2)n1Cc1ccco1,43%,?,-1%,-18%,?,-2%
CC(=O)N(C)C1=C(O)c2ccccc2C(=O)C1=O,28µM*,-4%,-12%,-5%,-1%,-15%
SMILES,Pol iota inh,POLH inh,FEN1 inhibitor,WRN inhibitor,Pol beta inh,Pol kappa inh
COc1ccc(OC(C)C(=O)NCc2nc(-c3cccc(C)c3)no2)cc1 (stereo not drawn),-9%,-10%,-4%,.,-19%,-29%
C/C(N)=C(/C#N)C(=O)CSc1nc2ccccc2c(=O)n1Cc1ccc(C)cc1,?,-11%,-21%,-15%,5%,-25%
CCCN1CCCC(c2cccc(S(C)(=O)=O)c2)C1 (stereo not drawn),.,.,.,.,.,-16%[60.1 µM]
CC(C)(C)n1ncc2c(=O)n(Cc3ccccc3-c3ccccc3)cnc21,14%,.,0%,.,.,4%
O=C(O)c1cccc(-n2sc3ccccc3c2=O)c1,?,-15%,20µM*,-26%[11.6 µM],.,-7%
CNC(=O)c1ccc2nc(-c3cccc(C)c3)c(-c3cccc(C)c3)nc2c1,6%,.,-30%,.,.,-6%
CCc1ccccc1NC(=O)Nc1nnc(N(C)Cc2ccccc2)s1,-1%,-10%,-18%,.,29%,-11%
O=C(O)C[C@@H]1C(=O)O[C@@H]2C(COC(=O)c3cc(O)c(O)c(O)c3)O[C@@H](OC(=O)c3cc(O)c(O)c(O)c3)[C@@H](OC(=O)c3cc(O)c(O)c4c3[C@H]1[C@H](O)C(=O)O4)[C@H]2OC(=O)c1cc(O)c(O)c(O)c1 (stereo partly drawn),.,.,.,.,0.18µM*,.
O=c1oc2cc([N+](=O)[O-])ccc2nc1/C=C(\O)c1cccc(Br)c1,-22%[58.9 µM],?,25µM*,-9%,0%,-13%
CC(C)CS(=O)(=O)C1=NSC2=NC(=O)/C(=C\c3ccc(OC(=O)c4ccco4)cc3)C(=N)N21,-6%,56µM*,-15%,-16%[11.6 µM],-3%,-7%
O=C1NNC(c2ccccc2)=N/C1=C\c1ccco1,?,?,-3%,-27%,10µM*,-41%
O=S(=O)(Nc1nccs1)c1ccc(NS(=O)(=O)c2c(F)cc(F)c(Cl)c2F)cc1,?,50µM*,-11%,-27%,.,-12%
CCOc1[nH]c(/N=C/c2ccccc2)c(C#N)c1C#N,?,.,4%,.,.,-2%
CN1CCc2nc3sc(C(=O)c4ccc(F)cc4)c(N)c3cc2C1,25%,-19%,4%,.,13%,2%
CN(C)c1ccc(N=Nc2ccccc2C(=O)O)cc1,-3%,.,-5%,.,.,-19%
CCOc1cccc(CNn2cnnc2)c1OCc1ccccc1Cl,-9%,2%,-2%,-8%,8%,-4%
COc1ccc(C2NC(=S)N3C(c4ccc(OC)cc4)NC(=S)N23)cc1 (stereo not drawn),?,-13%,22%,89µM*,10%,-10%
O=C1CN(S(=O)(=O)c2cc(C(=O)O)ccc2Cl)c2ccccc2N1,?,50µM*,-22%,?,50µM*,-9%
COc1cc(C2CC(=O)Nc3ccc4ccccc4c32)ccc1OC(=O)C(C)C (stereo not drawn),?,-10%,-23%,.,-30%,-21%
CC(=O)Nc1c(O)nc(SCC(=O)Nc2nnc(CC(C)C)s2)[nH]c1=O,3%,9%,-2%,4%,4%,-1%
CCNC(=O)[C@@H]1CCCN1C(=O)[C@H](CCCN=C(N)N)NC(=O)[C@H](CC(C)C)NC(=O)[C@@H](Cc1c[nH]c2ccccc12)NC(=O)[C@H](Cc1ccc(O)cc1)NC(=O)[C@H](CO)NC(=O)[C@H](Cc1c[nH]c2ccccc12)NC(=O)[C@H](Cc1cnc[nH]1)NC(=O)[C@@H]1CCC(=O)N1,.,.,.,.,.,1%[19.4 µM]
